# Bioassay records from PubChem.
# IL1B secr inh: inflammasome signaling inhibition, IL-1 beta readout; activity change, % at 57.5 µM; AID 743279; THP-1 LPS/ATP IL-1B secretion, AlphaLISA, 16 h; active compounds read low; hit rate 4.7% among 360,000; in the data active = activity change below about -50%; inconclusive = mostly about -30% to -49%
#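 THP-1 cells pretreated 1 hr with compounds (up to 57.5 uM final), then stimulated with LPS (250 ng/mL final) plus ATP (1.25 mM final); secreted IL-1B measured by AlphaLISA after 16 hr, decreased signal indicating inhibition.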
# ELG1 repair inh: inhibitors of ELG1-dependent DNA repair in HEK293T cells; AID 504467; hit rate 2.3% among 330,000; Potency, µM (series often up to 46.1 µM), without a hit: at the top dose activity change, negative = inhibition, hits mostly inhibitors; HEK293T ELG1-luciferase reporter, luminescence, 16 h; DNA damage induced by 5-fluorouridine; also: potency is read from the fitted curve at half-maximal effect; nearly all actives have a fitted effect of over 55% in size
#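 Overnight (16 hr) co-exposure of 2,000 cells/well to 5-fluorouridine and compound at 37 °C preceded detection. Luciferase was quantified via ONE-Glo luminescence; loss of signal denotes inhibition.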
# HT1080NT lethal: kills 2HG-producing HT-1080-NT fibrosarcoma cells. Potency, µM (titrated, usually from 46.1 µM), for inactives: top-dose activity, negative = less viability, actives largely listed as cytotoxic. hit rate 1.6% among 360,000. HT-1080-NT fibrosarcoma viability, CellTiter-Glo ATP luminescence, 48 h. AID 686970;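 also: NT is the 2HG producing partner of a matched IDH1 knockdown line; potency is read from the fitted curve at half-maximal effect; 0% = DMSO-treated cells and -100% = media-only wells without cells; nearly all actives have a fitted effect of over 55% in size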
#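 Compounds were tested in concentration-response format on HT-1080-NT cells for 48 hours at 37 degrees C. Cell viability came from CellTiter-Glo luminescence; curves were classified by r2, response magnitude and activity.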
# DT40 TDP1 no CPT: qHTS for Inhibitors of human tyrosyl-DNA phosphodiesterase 1 (TDP1): qHTS in cells in absence of CPT. hit rate 15% among 420,000. DT40 Tdp1-/- hTDP1 cells, no CPT, ATP luminescence, 48 h. Potency, µM (doses to about 46.2 µM), without a hit: top-dose activity change, negative = growth inhibition, usual class: inhibitors; also: potency is read from the fitted curve at half-maximal effect; nearly all actives have a fitted effect of over 55% in size
#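 Growth of hTDP1-complemented DT40 Tdp1-knockout cells is measured by ATP luminescence after at least 48 hr compound exposure at 37 °C, with DMSO substituting for the 20 nM CPT used in the parallel screen.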
# DT40 TDP1 CPT: growth inhibition of DT40 Tdp1-/-;hTDP1 cells with camptothecin (screen for TDP1 inhibitors) | chicken DT40 Tdp1-/-;hTDP1 cells + 20 nM CPT, ATP luminescence, 48 h | Potency, µM (series often up to 46.2 µM), without a hit: at the highest dose activity change, negative = growth inhibition, actives largely listed as inhibitors | hit rate 12% among 420,000; also: potency is read from the fitted curve at half-maximal effect; nearly all actives have a fitted effect of over 55% in size
#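 Chicken DT40 Tdp1-/- cells complemented with human TDP1, 400 cells/well, exposed to compounds plus 20 nM camptothecin for at least 48 h at 37 C; viability read as ATP content by CellTiter-Glo luminescence.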
# HT1080 IDH1KD tx: kills HT-1080 cells with IDH1 knockdown; hit rate 2% among 360,000; Potency, µM (top dose mostly 46.1 µM), without a hit: at the top dose activity, negative = toxicity, hits mostly cytotoxic; AID 686971; HT-1080 IDH1 knockdown viability, ATP luminescence, 48 h;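 also: potency is read from the fitted curve at half-maximal effect; 0% = DMSO wells and -100% = cell-free medium wells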
#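 After a 2 h attachment period, IDH1KD HT-1080 cells took pin-transferred compound for 48 h at 37 °C; ATP-based luminescence after 10 min room-temperature reagent incubation reported viability.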
# * hit, by the source's call; ? = inconclusive; . = not tested or not shown; ! = repeats disagree; [ ] = another dose, or the depositor's remark. Shown are actives, neighbours in structure and some others; about 19% of the full set was active somewhere. Unless noted, calls follow the shape of the dose curve; as a rule, active = well fitted curve in the direction sought with a large enough effect; inconclusive = small, poorly fitted or top-dose-only effect, or another doubt; inactive = no such curve, though single readings can be large; an effect the other way counts as inactive or inconclusive. Unless noted, % is scaled to controls: 0 for no effect and ±100 for the full control effect.
SMILES,IL1B secr inh,ELG1 repair inh,HT1080NT lethal,DT40 TDP1 no CPT,DT40 TDP1 CPT,HT1080 IDH1KD tx
Cc1ccc(-n2c(=O)c3oc4ccccc4c3n(Cc3ccccc3)c2=O)cc1C,.,.,.,13µM*,21µM*,.
COc1cc(CN2CC(=O)N(c3ccc(C)c(C)c3)C2=S)cc(OC)c1OC,-6,?,2%,?,?,-9%
CN1CCN(CCCNC(=O)c2cn(C3CCCCC3)c(=O)c3c2c2ccccc2n3C)CC1,?,?,-23%,-11%,-11%,-5%
CCC(=O)Nc1ccc(Br)cn1,-18,4%,?,-22%,-2%,12%
Cc1occc1C(=O)Nc1cccc(-c2nc(CNC(=O)c3ccc4ccccc4n3)c(C)o2)c1,.,.,.,6.5µM*,8.2µM*,.
O=S(=O)(c1ccccc1Br)N(CC(O)COCc1ccccc1)C1CC1 (centres undefined),-1,-24%,-3%,-21%,?,4%
COC(=O)c1cc(NC(=O)CCc2c(C)nc3c(c(C)nn3C(C)(C)C)c2C)cc(C(=O)OC)c1,.,.,.,?,-20%,.
CC(C)CNC(=S)N(CCO)Cc1cc2cc3c(cc2[nH]c1=O)OCO3,?,-15%,3%,0%,9%,10%
CN1CCN(c2ccc(NC(=S)NC(=O)c3cccc4c(Cl)cccc34)cc2)CC1,11,1%,14%,?,16µM*,1%
O=S(=O)(Nc1cc(Sc2ncn[nH]2)c(O)c2ccccc12)c1ccccc1,-95*,23µM*,2.3µM*,2.1µM*,1.2µM*,4.6µM*
Cc1ccc(Cl)cc1N1CCN(C(=O)Cn2nc(C)n3c(cc4sccc43)c2=O)CC1,.,.,.,21µM*,18µM*,.
CC(NC(=O)C1CC1)C(c1cccs1)N1CCOCC1 (centres undefined),-9,0%,2%,5%,-10%,-4%
Cn1c(SCc2ccc(C#N)cc2Cl)nc2ccccc21,-71*,?,7%,-10%,-26%,-1%
O=C(N/N=C/c1ccccn1)c1ccc([N+](=O)[O-])cc1,-2,?,0%,-9%,1%,11%
COc1ccc(S(=O)(=O)N2CCOC2CNC(=O)C(=O)NCCc2c[nH]c3ccccc23)cc1 (centres undefined),-16,?,-11%,?,16µM*,-2%
Cc1cc(C)c2c(=O)cc(CSc3nnc(-c4ccccc4)n3C)[nH]c2c1,.,.,.,-27%,-21%,.
CCc1nc2ccc(C(=O)Nc3cccc(OC)c3)cn2c1N(CC)CCN(C)C,-17,.,3%,3%,4%,19%
COc1ccc(NC(=O)/C(C#N)=C/c2ccc(Sc3nncn3C)c([N+](=O)[O-])c2)cc1,?,?,?,26µM*,16µM*,?
CC(C)(C)c1ccc(C(O)c2ncc(-c3ccc(F)cc3)[nH]2)cc1 (centres undefined),-67*,.,?,-40%,?,?
Cc1nc2c(ccc3nc(NC(=O)C(c4ccccc4)c4ccccc4)sc32)s1,1,?,2%,7.3µM*,7.3µM*,-5%
C=CC[C@@H](CC(=O)N(CCO)Cc1ccccc1)C(=O)N[C@@H](C)COC(=O)[C@@H](CC=C)CC(=O)OC(C)(C)C,-11,-3%,23%,?,?,1%
COc1ccc([C@H]2CC(=O)C[C@@H](CCn3cc(-c4ccccn4)nn3)O2)cc1,22,.,0%,-26%,-15%,12%
Nc1nc(CN2CCN(Cc3ccccc3)CC2)nc(Nc2ccc3c(c2)OCCO3)n1,12,?,-1%,-26%,-29%,-6%
CCN1C(=O)[C@H]2[C@@H](c3ccc(-c4ccc(Cl)c(Cl)c4)c(OC)c3)N[C@@](C)(C(=O)OC)[C@H]2C1=O,-17,-27%,-5%,6.5µM*,4.6µM*,2%
Cc1ccc(Cc2nnc(SCC(=O)Nc3c(C)cccc3C)[nH]c2=O)cc1,15,-5%,0%,6.5µM*,?,-1%
SMILES,IL1B secr inh,ELG1 repair inh,HT1080NT lethal,DT40 TDP1 no CPT,DT40 TDP1 CPT,HT1080 IDH1KD tx
Cc1ccc(NC(=O)C(=O)NCC(c2cccnc2)N2CCN(Cc3ccccc3)CC2)cc1C (centres undefined),.,.,.,16µM*,16µM*,.
COc1ccc(C)cc1NC(=O)C1CCCN(S(=O)(=O)c2cccc3cccnc23)C1 (centres undefined),2,?,-6%,?,?,0%
COC(=O)CSc1nc(N)c(C#N)c(-c2ccc(O)cc2)c1C#N,-70*,?,-2%,16%,7%,6%
O=C(NC1CCC(O)CC1)c1cc(-c2ccc(Cl)cc2)nc2ccccc12 (centres undefined),-55*,8%,-2%,?,?,20%
O=C(COC(=O)c1nc(Cl)ccc1Cl)Nc1cccc(S(=O)(=O)N2CCOCC2)c1,2,.,-3%,0%,-14%,0%
COCc1ccc(CN2CCCCC2C(=O)Nc2ccc(Oc3ccccc3)nc2)o1 (centres undefined),1,-12%,5%,?,?,-2%
C(=C1C=c2ccccc2=C1)c1ccc(N=Nc2ccc(C=C3C=c4ccccc4=C3)cc2)cc1,.,.,.,-11%,-8%,.
O=C1C=C(c2ccc(Cl)c(C(F)(F)F)c2)C[C@@H](c2ccc3c(c2)OCO3)C1,-13,-12%,-7%,?,?,-5%
COc1ccc(-c2nc3cnc(Nc4cccc(OC)c4)nc3n(Cc3cccs3)c2=O)cc1,.,.,.,20%,5%,.
COc1cc2c(cc1OC)C(=Cc1ccc(N(C)C)cc1)C=C2,-20,.,-15%,?,?,-24%
O=C(Nc1ccccc1NC(=O)c1ccccc1Cl)c1ccccc1Cl,0,-15%,-5%,-27%,-11%,1%
CC(=O)c1cccc([N+](=O)[O-])c1,5,19%,3%,6%,3%,16%
COc1ccc2nc(NC(=O)CNS(=O)(=O)c3cccs3)sc2c1,-22,?,2%,-11%,-7%,7%
CCc1ccc(C2=CC(c3cccc(C)c3)n3c(nc4ccccc43)N2)cc1 (centres undefined),.,.,.,2.6µM*,?,.
CCC(C)(C)NC(=O)C(c1ccc(OC)cc1)N(Cc1cccs1)C(=O)CCC(=O)Nc1cc(C)on1 (centres undefined),-8,18µM*,-6%,?,18µM*,-22%
CCn1cc(/C=C(/C#N)S(=O)(=O)c2ccccc2)cn1,-13,3%,-2%,2%,-15%,-5%
